Results on 37 compounds are retold here after PubChem BioAssay (NCATS).

Values joined by “and” are separate entries in the source; they are usually repeats but may differ in a detail not shown here. Identical values can stand only once. Results filed as inconclusive are left out. Some compounds were tested as several samples or in several runs, with calls that do not always agree. Active and inactive are the calls of the source. Calls follow the shape of the dose curve; as a rule, active = well fitted curve in the direction sought with a large enough effect; inconclusive = small, poorly fitted or top-dose-only effect, or another doubt; inactive = no such curve, though single readings can be large; an effect the other way counts as inactive or inconclusive. Non-standard residues stand in square brackets, D forms with d. Residues, ends and D or L forms follow the SMILES beside them. *: point of attachment. Sta = CC(C)C[C@H](N)[C@@H](O)CC(=O)O; Isovaleryl = CC(C)CC(=O)*
% is scaled to controls: 0 for no effect and ±100 for the full control effect; potency is read from the fitted curve at half-maximal effect.

The first assay deals with WaGa. The experiment in a line: qHTS assay to identify novel small-molecules to repurpose for Merkel cell carcinoma treatment (AID 1296009). Also: nearly all actives have a fitted effect of over 60% in size. Particulars: MCC and control cell lines, CellTiter-Glo viability, 72 h; series mostly up to 46 µM; activity change, negative = cytotoxicity: at the top concentration. The procedure, abridged: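 Cells were incubated with compound for 72 hr at 37 degree celsius before CellTiter-Glo addition. Luminescence was normalized with no-cell wells as full cytotoxicity and DMSO as baseline.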
In general terms: In qHTS, concentration-response curves come from the screen itself.
As for `CS(=O)(=O)OCCCCOS(C)(=O)=O`, the Potency result is “inactive”.
The same measure, in the same setting: in the case of `COc1cc(Nc2c(C#N)cnc3cc(OCCCN4CCN(C)CC4)c(OC)cc23)c(Cl)cc1Cl` it was 29.9 µM (active) and inactive; in that of `CC(C)c1ccc2oc3nc(N)c(C(=O)O)cc3c(=O)c2c1`, “inactive”.
On the same count and under the same terms, in the case of `c1ccc2[nH]c(-c3cscn3)nc2c1` it was “inactive”.
Same read-out and setting: in the case of `CN(C)C(=O)COC(=O)Cc1ccc(OC(=O)c2ccc(N=C(N)N)cc2)cc1` it was “inactive”; in that of `Cc1cc2c(s1)Nc1ccccc1N=C2N1CCN(C)CC1`, “inactive”.
As for `Cc1cc(C2CCCCC2)n(O)c(=O)c1`, the Potency was 1.88 µM (active) and 11.8 µM (active).
Consider `CC1=C(C)C(=O)C(C(CCCCCC(=O)O)c2ccccc2)=C(C)C1=O` (centres undefined), for which the “activity change, negative = cytotoxicity” value is -9.93% (inactive).
Still for that read-out and setting: in the case of `CC(=O)NC[C@H]1CN(c2ccc(N3CCOCC3)c(F)c2)C(=O)O1` it was -2.55% (inactive).
In the case of `NNc1nncc2ccccc12`, the Potency entry is “inactive”.
Still for that read-out and setting: then `CC(S)C(=O)NCC(=O)O` (centres undefined), with “inactive”.
For `Cc1ccc(Nc2nccc(N(C)c3ccc4c(C)n(C)nc4c3)n2)cc1S(N)(=O)=O`, the “activity change, negative = cytotoxicity” value is -5.87% (inactive).
Still for that read-out and setting: then `Cc1c(C(=O)NN2CCCCC2)nn(-c2ccc(Cl)cc2Cl)c1-c1ccc(Cl)cc1`, with -13.6% (inactive).
Take `CCCc1cc(=O)[nH]c(=S)[nH]1`: the Potency result is “inactive and 18.7 µM (active)”.
As for `Clc1ccc(C(Cn2ccnc2)OCc2ccc(Sc3ccccc3)cc2)c(Cl)c1` (centres undefined), the “activity change, negative = cytotoxicity” value was -21.6% (inactive).
In the case of `COCCCOc1ccnc(CS(=O)c2nc3ccccc3[nH]2)c1C` (centres undefined), the Potency entry is “inactive”.
On the same count and under the same terms, in the case of `CC[C@]1(O)C[C@H]2CN(CCc3c([nH]c4ccccc34)[C@@](C(=O)OC)(c3cc4c(cc3OC)N(C=O)[C@H]3[C@@](O)(C(=O)OC)[C@H](OC(C)=O)[C@]5(CC)C=CCN6CC[C@]43[C@@H]65)C2)C1` it was 3.3 nM (active) and 26.6 nM (active).
For the compound `CC1(C)CCC(C)(C)c2cc(NC(=O)c3ccc(C(=O)O)cc3)ccc21`, the “activity change, negative = cytotoxicity” value was -18.4% (inactive).
The same measure, in the same setting: in the case of `COc1ccccc1N1CCN(CCN(C(=O)C2CCCCC2)c2ccccn2)CC1` it was 7.32% (inactive); in that of `Cc1c(OCC(F)(F)F)ccnc1CS(=O)c1nc2ccccc2[nH]1` (centres undefined), 10.8% (inactive); in that of `COc1cc2c(N3CCN(C(=O)Nc4ccc(OC(C)C)cc4)CC3)ncnc2cc1OCCCN1CCCCC1`, -8.03% (inactive).
Still for that read-out and setting: then `CC(C)CC(=O)N[C@H](C(=O)N[C@H](C(=O)N[C@@H](CC(C)C)[C@@H](O)CC(=O)N[C@@H](C)C(=O)N[C@@H](CC(C)C)[C@@H](O)CC(=O)O)C(C)C)C(C)C` (Isovaleryl-VV[Sta]A[Sta]-OH), with 4.67% (inactive).
Consider `Clc1ccc(C(Cn2ccnc2)OCc2ccsc2Cl)c(Cl)c1` (centres undefined), for which the Potency entry is “inactive”.
As for `N=C(N)c1ccc2cc(OC(=O)c3ccc(N=C(N)N)cc3)ccc2c1`, the Potency entry is “inactive and 26.6 µM (active)”.
With `CCOC(=O)c1c(C)n(C)c2ccc(O)cc12`, the Potency entry is “inactive”.
For the compound `CN(C)C(=O)[C@H](O)[C@H](Cc1ccccc1)NC(=O)c1cc2cc(Cl)ccc2[nH]1`, the “activity change, negative = cytotoxicity” value was 6.38% (inactive).
Still for that read-out and setting: in the case of `Cc1ccc(C(=O)c2cc(O)c(O)c([N+](=O)[O-])c2)cc1` it was -9.7% (inactive).
Consider `O=C(O)c1cccc(-c2noc(-c3ccccc3F)n2)c1`, for which the Potency result is “inactive”.
The same measure, in the same setting: then `CCC1=C(C)CN(C(=O)NCCc2ccc(S(=O)(=O)NC(=O)NC3CCC(C)CC3)cc2)C1=O` (centres undefined), with “inactive”.
Same read-out and setting: in the case of `CC(=O)Nc1ccc(O)cc1` it was “inactive”.
As for `OC(CN1CCN(c2cccc(Cl)c2)CC1)C(c1ccccc1)c1ccccc1` (centres undefined), the “activity change, negative = cytotoxicity” value is -0.319% (inactive).
`O=C(NOCC1CC1)c1ccc(F)c(F)c1Nc1ccc(I)cc1Cl`: the Potency is 15 µM (active).
Same read-out and setting: then `Cc1cc(=O)c2c(O)c3c(O)cc(=O)c4c3c3c(cc(O)c1c23)C(C)(C)C=4O`, with “inactive”.
For `COc1cc(C(C)=O)ccc1OCCCN1CCC(c2noc3cc(F)ccc23)CC1`, the “activity change, negative = cytotoxicity” value was -4.58% (inactive).
As to `COc1cc2nc(N3CCN(C(=O)C4CCCO4)CC3)nc(N)c2cc1OC` (centres undefined), the Potency entry was “inactive”.
Still for that read-out and setting: in the case of `Cc1ncc([N+](=O)[O-])n1CC(C)O` (centres undefined) it was “inactive”; in that of `O=C(O)CCNC(=O)c1ccc(N=Nc2ccc(O)c(C(=O)O)c2)cc1`, “inactive”.

The subject of another assay is C33A. In words: Primary qHTS to identify gynecologic anti-cancer compounds using libraries of approved drugs and bioactive compounds (AID 1345084). Also: nearly all actives have a fitted effect of over 55% in size. Particulars: Gynecologic cancer cell panel viability, ATPlite luminescence, 48 h; series mostly up to 57.5 µM; activity change, negative = cytotoxicity: at the top concentration. The gist of the method:
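48 h compound exposure at 37 C, 5% CO2; five-point qHTS. ATPlite luminescence readout of cell ATP.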
Turning to `CS(=O)(=O)OCCCCOS(C)(=O)=O`, the “activity change, negative = cytotoxicity” value was 9.36% (inactive).
Consider `COc1cc(Nc2c(C#N)cnc3cc(OCCCN4CCN(C)CC4)c(OC)cc23)c(Cl)cc1Cl`, for which the Potency is 14.1 µM (active).
Still for that read-out and setting: then `CC(C)c1ccc2oc3nc(N)c(C(=O)O)cc3c(=O)c2c1`, with 8.91 µM (active).
For `c1ccc2[nH]c(-c3cscn3)nc2c1`, the “activity change, negative = cytotoxicity” value was -12.1% (inactive).
Same read-out and setting: in the case of `CN(C)C(=O)COC(=O)Cc1ccc(OC(=O)c2ccc(N=C(N)N)cc2)cc1` it was 9.68% (inactive).
Turning to `Cc1cc2c(s1)Nc1ccccc1N=C2N1CCN(C)CC1`, the Potency result is “inactive”.
On the same count and under the same terms, then `Cc1cc(C2CCCCC2)n(O)c(=O)c1`, with 15.8 µM (active).
As for `CC1=C(C)C(=O)C(C(CCCCCC(=O)O)c2ccccc2)=C(C)C1=O` (centres undefined), the “activity change, negative = cytotoxicity” value is 0.971% (inactive).
With `CC(=O)NC[C@H]1CN(c2ccc(N3CCOCC3)c(F)c2)C(=O)O1`, the “activity change, negative = cytotoxicity” value is 5.03% (inactive).
The same measure, in the same setting: then `NNc1nncc2ccccc12`, with 1.39% [at 25.3 µM] (inactive).
Same read-out and setting: in the case of `CC(S)C(=O)NCC(=O)O` (centres undefined) it was 4.96% (inactive).
`Cc1ccc(Nc2nccc(N(C)c3ccc4c(C)n(C)nc4c3)n2)cc1S(N)(=O)=O`: the Potency entry was “inactive”.
With `Cc1c(C(=O)NN2CCCCC2)nn(-c2ccc(Cl)cc2Cl)c1-c1ccc(Cl)cc1`, the “activity change, negative = cytotoxicity” value is 3.59% (inactive).
Still for that read-out and setting: then `CCCc1cc(=O)[nH]c(=S)[nH]1`, with 11.1% (inactive); and `Clc1ccc(C(Cn2ccnc2)OCc2ccc(Sc3ccccc3)cc2)c(Cl)c1` (centres undefined), with -14.5% (inactive).
Consider `COCCCOc1ccnc(CS(=O)c2nc3ccccc3[nH]2)c1C` (centres undefined), for which the “activity change, negative = cytotoxicity” value is -16.8% (inactive).
For the compound `CC[C@]1(O)C[C@H]2CN(CCc3c([nH]c4ccccc34)[C@@](C(=O)OC)(c3cc4c(cc3OC)N(C=O)[C@H]3[C@@](O)(C(=O)OC)[C@H](OC(C)=O)[C@]5(CC)C=CCN6CC[C@]43[C@@H]65)C2)C1`, the Potency is 0.631 µM (active).
For `CC1(C)CCC(C)(C)c2cc(NC(=O)c3ccc(C(=O)O)cc3)ccc21`, the “activity change, negative = cytotoxicity” value was 1.39% (inactive).
On the same count and under the same terms, then `COc1ccccc1N1CCN(CCN(C(=O)C2CCCCC2)c2ccccn2)CC1`, with -1.54% (inactive); and `Cc1c(OCC(F)(F)F)ccnc1CS(=O)c1nc2ccccc2[nH]1` (centres undefined), with 0.019% (inactive).
As to `COc1cc2c(N3CCN(C(=O)Nc4ccc(OC(C)C)cc4)CC3)ncnc2cc1OCCCN1CCCCC1`, the Potency entry was “inactive”.
With `CC(C)CC(=O)N[C@H](C(=O)N[C@H](C(=O)N[C@@H](CC(C)C)[C@@H](O)CC(=O)N[C@@H](C)C(=O)N[C@@H](CC(C)C)[C@@H](O)CC(=O)O)C(C)C)C(C)C` (Isovaleryl-VV[Sta]A[Sta]-OH), the “activity change, negative = cytotoxicity” value is 5.64% (inactive).
With `Clc1ccc(C(Cn2ccnc2)OCc2ccsc2Cl)c(Cl)c1` (centres undefined), the “activity change, negative = cytotoxicity” value is -0.971% (inactive).
The same measure, in the same setting: in the case of `N=C(N)c1ccc2cc(OC(=O)c3ccc(N=C(N)N)cc3)ccc2c1` it was -10.1% (inactive); in that of `CCOC(=O)c1c(C)n(C)c2ccc(O)cc12`, -3.01% (inactive); in that of `CN(C)C(=O)[C@H](O)[C@H](Cc1ccccc1)NC(=O)c1cc2cc(Cl)ccc2[nH]1`, 15.6% (inactive).
On the same count and under the same terms, in the case of `Cc1ccc(C(=O)c2cc(O)c(O)c([N+](=O)[O-])c2)cc1` it was 5.95% (inactive).
With `O=C(O)c1cccc(-c2noc(-c3ccccc3F)n2)c1`, the Potency is 11.2 µM (active) and 12.6 µM (active).
As to `CCC1=C(C)CN(C(=O)NCCc2ccc(S(=O)(=O)NC(=O)NC3CCC(C)CC3)cc2)C1=O` (centres undefined), the Potency result was “inactive”.
For `CC(=O)Nc1ccc(O)cc1`, the “activity change, negative = cytotoxicity” value was 0.324% (inactive).
The same measure, in the same setting: then `OC(CN1CCN(c2cccc(Cl)c2)CC1)C(c1ccccc1)c1ccccc1` (centres undefined), with 9.75% (inactive); and `O=C(NOCC1CC1)c1ccc(F)c(F)c1Nc1ccc(I)cc1Cl`, with -22% (inactive).
On to `Cc1cc(=O)c2c(O)c3c(O)cc(=O)c4c3c3c(cc(O)c1c23)C(C)(C)C=4O`, for which the Potency was 3.55 µM (active).
For the compound `COc1cc(C(C)=O)ccc1OCCCN1CCC(c2noc3cc(F)ccc23)CC1`, the “activity change, negative = cytotoxicity” value was -2.24% (inactive).
With `COc1cc2nc(N3CCN(C(=O)C4CCCO4)CC3)nc(N)c2cc1OC` (centres undefined), the “activity change, negative = cytotoxicity” value is -1.31% (inactive).
On the same count and under the same terms, in the case of `Cc1ncc([N+](=O)[O-])n1CC(C)O` (centres undefined) it was -1.58% (inactive); in that of `O=C(O)CCNC(=O)c1ccc(N=Nc2ccc(O)c(C(=O)O)c2)cc1`, -0.229% (inactive).
